Most compounds without a hit are left out; they make up all but 15% or so of the library.
Sm TGR inh: inhibitors of Schistosoma mansoni thioredoxin glutathione reductase; Q962Y6; purified TGR, DTNB reduction, TNB absorbance 405 nm; Potency, µM (highest dose often 114 µM), actives largely listed as inhibitors; hit rate 3% among 360,000; further: nearly all actives have a fitted effect of over 60% in size
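Kinetic colorimetric format: TGR-catalysed, NADPH-driven DTNB reduction monitored via TNB absorbance. Enzyme dispensed at 20 nM; compound exposure 15 min at room temperature before reaction start.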
Pf growth 96h: P. falciparum growth inhibition at 96 hours | P. falciparum luciferase reporter growth, 96 h | Potency, µM (series often up to 28.7 µM), actives largely listed as inhibitors | hit rate 6.9% among 320,000 | AID 504834
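Erythrocytes infected with luciferase-expressing P. falciparum were dispensed at 2% hematocrit and 0.05% parasitemia (final), then incubated with compounds 96 hours at 37 C in 5% CO2. Luminescence after detection reagent addition reported growth.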
SARS PLpro yeast: blocks SARS-CoV papain-like protease in a yeast assay; S. cerevisiae expressing SARS-CoV PLpro, growth rescue; Potency, µM (highest dose often 32.9 µM), hits mostly activators; hit rate 0.19% among 330,000; AID 485353; calls by dose curve; further: nearly all actives have a fitted effect of over 55% in size
HCMV antiviral: inhibitors of human cytomegalovirus | HFF cells, HCMV-luciferase reporter, 72 h; hits give low values | hit rate 4.5% among 410,000 | AID 1259415 | activity change, negative = inhibition, % at 57.5 µM; in the data active means activity change below about -60%; inconclusive means no clear call, values can overlap the other calls; inactive means above about -39%
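Two compound doses tested in HFFs infected with HCMV-luciferase, MOI 1 PFU/cell, 72 h at 37C. Lysate luminescence read with OneGlo; data normalized against buffer-only and 10uM Salinomycin inhibitor controls.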
HCV inh: inhibitors of hepatitis C virus infection; Huh7.5.1 HCVcc-Cre infection, luciferase reporter, 44 h; Potency, µM (top dose mostly 41.8 µM), actives largely listed as inhibitors; hit rate 3.4% among 340,000; AID 651820
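Infectious HCV cell culture screen: compound-treated cells (1,000/well, pre-plated 4 h) are infected with HCVcc-Cre at roughly 0.5 moi and grown 44 h. Infection is quantified by luciferase signal after 15 min substrate incubation at room temperature.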
Pf growth 48h: P. falciparum growth inhibition at 48 hours (one generation); P. falciparum luciferase growth in erythrocytes, 48 h; Potency, µM (highest dose often 28.7 µM), usual class: inhibitors; hit rate 5.9% among 310,000; AID 504832
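Luciferase-expressing P. falciparum in infected erythrocytes (2% hematocrit, 0.1% parasitemia final) in RPMI 1640/0.5% Albumax were exposed to compound for 48 hours at 37 C, 5% CO2; growth read as luminescence.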
Numbers stand for hits; 0 = inactive; ? = inconclusive; - = not tested or not shown; ! = not active in a repeat; [ ] = dose if it differs, or a comment. Unless noted, the call rests on the fitted dose curve; in most records, active means well fitted curve in the direction sought with a large enough effect; inconclusive means small, poorly fitted or top-dose-only effect, or another doubt; inactive means no such curve, though single readings can be large; an effect the other way counts as inactive or inconclusive.

SMILES | Sm TGR inh | Pf growth 96h | SARS PLpro yeast | HCMV antiviral | HCV inh | Pf growth 48h
COc1ccc(C=O)cc1COc1ccccc1F | 0 | 8.3µM | 0 | 0 | 0 | 0
CN1/C(=C/C=C(C#N)C#N)C(C)(C)c2ccccc21 | 0 | ? | 0 | 0 | 0 | 0
Cc1ncc([N+](=O)[O-])n1CC(=O)N/N=C/c1ccccc1F | 0 | 0 | 0 | 0 | 0 | 0
O=C(Nc1ncc(S(=O)(=O)c2ccc([N+](=O)[O-])cc2)s1)c1ccccc1F | 0 | 0 | 0 | 0 | 0 | 0
Cc1cc(C)c2c(NC(=O)c3ccccc3Cl)c(C(=O)Nc3ccc(C)c(C)c3)sc2n1 | 0 | - | - | 0 | - | -
O=C(Nc1ccc(Nc2ccccc2)cc1)c1ccco1 | 0 | - | 0 | -63.7 | ? | ?
Cc1ccc(C(=O)N2CCN(c3ncnc4c(-c5ccccc5)nsc34)CC2)cc1 | - | 1.5µM | 0 | - | - | 0
CC(C)(CO)NCc1ccccc1OCC(=O)Nc1ccccc1 | 0 | - | 0 | 0 | 0 | 0
Cc1ccnc(NC(=O)c2ccc(Cl)c(S(=O)(=O)N3CCCCC3)c2)c1 | 0 | 0 | 0 | 0 | 13µM | ?
Cc1cccc(NC(=O)COc2coc(CN3CCc4ccccc4C3)cc2=O)c1 | 0 | ? | 0 | 0 | 0 | 8.3µM
c1ccc(-c2cc3c(N4CCCC4)ncnc3s2)cc1 | 0 | 0 | 0 | 0 | 10µM | 0
COC(=O)C1N[C@@H]([C@@H](NC(=O)COc2ccccc2)C(=O)NCc2ccc(OC)cc2)SC1(C)C (stereo partly specified) | - | - | - | 0 | 0 | -
Cc1ccc(S(=O)(=O)Cn2nnnc2C(CC(C)C)N2CCN(C(=O)c3ccco3)CC2)cc1 (stereo unspecified) | 0 | 1.65µM | 0 | 0 | 0 | 11.7µM
O=C(c1ccccc1)c1cc(Cl)ccc1N1C(=O)C=CC1=O | 0.794µM | 0 | 0 | ? | 0 | 0
C#CCOCCOCCOCCNc1nc(N2CCOCC2)nc(N2CCN(C(=O)Cn3cc(CCCCN)nn3)CC2)n1 | - | - | - | 0 | 0 | -
CCN1N=C(c2ccccc2)Cn2c1nc1ccccc12 | 0 | 6.6µM | 0 | 0 | ? | -
CCN(CC)CCN1C(=O)c2oc3ccccc3c(=O)c2C1c1cccc(Br)c1 (stereo unspecified) | 0 | 0.928µM | 0 | 0 | 0 | ?
Nc1ccccc1C(=O)C[C@H](N)C(=O)O | - | - | - | 0 | 0 | -
Clc1ccc(C(c2ccccc2)c2c[nH]c3ccccc23)s1 (stereo unspecified) | 0 | - | - | -67 | - | -
O=C(c1ccccc1)N1CCOC(O)(c2ccccc2)C1c1ccccc1 (stereo unspecified) | - | - | - | -61 | 0 | -
CCCCN1CCc2c1nc1ccc(Br)cc1c2N | 0 | 1.7µM | 0 | 0 | ? | -
Cc1ccc(NC(=O)c2ccc(=O)n(Cc3ccccc3C)c2)c(C)c1 | 0 | - | - | 0 | - | -
O=C(c1cccc(F)c1)N1CCN(S(=O)(=O)c2ccccc2)CC1 | 0[11.4 µM] | - | 0 | 0 | 0 | -
CS(=O)(=O)N(CCC#N)Cc1ccc(/C=C2\C(=O)Nc3ccccc32)o1 | 0 | ? | 0 | 0 | 0 | ?
CCOC(=O)N1CCC(N2C(=O)c3ccccc3C2Nc2cc(C(=O)OC)cc(C(=O)OC)c2)CC1 (stereo unspecified) | 0 | 8.3µM | 0 | 0 | 0 | -
SMILES | Sm TGR inh | Pf growth 96h | SARS PLpro yeast | HCMV antiviral | HCV inh | Pf growth 48h
CN(C)S(=O)(=O)N1CCCC(C(=O)c2ccc(C(F)(F)F)cc2)C1 (stereo unspecified) | 0 | 0.83µM | 0 | ? | 0 | 0
O=C1NC(=O)C(c2ccccc2)(c2ccc(Cl)cc2Cl)N1 (stereo unspecified) | - | - | - | 0 | 0 | -
COc1ccc(NC(=O)N(C2CCCCC2)C2CCN(C(C)C)CC2)c(OC)c1 | 0 | ? | 0 | 0 | 3.55µM | 0
O=C(NCCc1ccc(F)cc1)C(=O)NCC(c1ccco1)S(=O)(=O)c1ccccc1 (stereo unspecified) | 0 | - | - | ? | - | -
Cc1c(Cl)cccc1NC(=O)CSc1nncn1-c1cccnc1 | 0 | ? | 0 | 0 | 0 | 0
O=C(NCc1ccncc1)/C(=N/O)c1ccccc1 | 0 | 10µM | 0 | 0 | 0 | 0
CC(=O)Nc1sc2c(c1C#N)CCC2 | 0 | 0 | 0 | 0 | 0 | 0
CCC(C)(C)NC(=O)C1CCN(c2nc(OC)nc(OC)n2)CC1 | 0 | ? | 0 | 0 | 0 | 0
CCCCn1c(N)c(N(CC)C(=O)C2COc3ccccc3O2)c(=O)[nH]c1=O (stereo unspecified) | 0 | 0 | 0 | 0 | 0[8.37 µM] | 0
COc1ccccc1CN1CC(=O)N2CSC[C@H]2C1=O | 0 | 0 | 0 | 0 | 0 | -
Cc1occc1-c1nnc(SCC(=O)N2CCCC(C)C2)o1 (stereo unspecified) | ? | ? | 0 | 0 | 0 | 0
COc1ccccc1C(=O)Nc1ccnn1C1CCN(C(=O)c2ccoc2C)CC1 | 0 | ? | 0 | -62.8 | 0 | 0
NC(N)=NN=C(/C=C/c1ccc([N+](=O)[O-])o1)/C=C/c1ccc([N+](=O)[O-])o1 | - | 3µM | - | - | - | 2.4µM
CCOc1ccccc1-n1c(N)c(C(N)=O)sc1=S | 0 | 1.7µM | 0 | -63 | 0 | 0
O=C1CC[C@@H](CN(Cc2ccccc2)Cc2cn[nH]c2-c2cc3ccccc3o2)N1 | 0 | 15µM | 0 | 0 | 0 | ?
COc1cccc(-c2noc(CCCC(=O)NCc3ccco3)n2)c1 | 45µM | - | - | 0 | - | -
Cc1ccc(/C=C/C(=O)Nc2sc3c(c2C#N)CCCC3)o1 | 45µM | 0 | 0 | 0 | ? | 0
COC(=O)C1=C(C)N(Cc2ccco2)C(=O)C1 | 17.8µM | 0 | 0 | 0 | 0 | 0
CNC(=S)NNC(=O)c1noc(C)c1C(=O)N1CCN(C(c2ccccc2)c2ccccc2)CC1 | 0 | 0 | 0 | 0 | 0 | ?
S=c1[nH]nc(COc2ccc3ccccc3c2)o1 | 0 | 9.3µM | 0 | 0 | 0 | 0
CC(C)Oc1ccc(CNC(=O)c2cnc3sc(N4CCCCC4)nn3c2=O)cc1 | 0 | - | - | 0 | - | -
O=S(=O)(c1ccc(Cl)cc1)c1cnc2ccccc2n1 | ? | 10µM | 0 | 0 | ? | ?
CC(C)c1cccc(C(C)C)c1NC(=O)c1ccc(-c2cc(Cl)ccc2Cl)o1 | - | - | - | 0 | - | -
